Laboratory results from PubChem BioAssay (EPA / NIEHS).
Activity calls are given as the source filed them. Rule for the calls: active = hit-call score of the fitted dose curve at least 0.9, where 1 is the maximum; inactive = score below 0.9.

experiment: BSK_4H_SRB: Viability Assessment in the BioMAP Diversity Plus: 4H Assay (AID 2283027); conditions: primary human endothelial cells (HUVEC);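 note: cells exposed to compound for 24 h before staining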;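 for AC50: curves fitted both ways versus DMSO so AC50 may be loss or gain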
Procedure, shortened: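 Absorbance at 560 nm of SRB-stained total protein served as the viability read-out in confluent primary human umbilical vein endothelium 24 h after chemical treatment. Curves were fitted bidirectionally against DMSO as negative control.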

Compound	AC50	outcome
NC(=O)c1nc(-c2cccc(-c3cc(F)ccc3OCC(F)(F)C(F)(F)F)c2)n[nH]1	35.2 µM (active)	
O=C(Nc1ccc(Cl)cc1)Nc1ccc(Cl)c(Cl)c1	2.02 µM (active)	
CCCCCCCCCCCC[N+](C)(C)C	26.9 µM (active)	
CCCCOC(=O)CC(CC(=O)OCCCC)(OC(C)=O)C(=O)OCCCC		inactive
Clc1ccccc1C(c1ccccc1)(c1ccccc1)n1ccnc1	24.9 µM (active)	
CC(C)(C)c1csc(-c2cc3cc(OCc4ccccc4CC(=O)O)ccc3o2)n1	20 µM (active)	
c1ccc2n[nH]nc2c1		inactive
CCCCCCCCOC(=O)c1cc(O)c(O)c(O)c1	15.1 µM (active)	
CC[C@@H]1C[C@H](N(Cc2cc(C(F)(F)F)cc(C(F)(F)F)c2)C(C)=O)c2cc(C(F)(F)F)ccc2N1C(=O)OC(C)C		inactive
C[C@]12CC[C@@H]3c4ccc(O)cc4CC[C@H]3[C@@H]1CCC2=O		inactive
Cc1c2ccccc2c(C)c2c1ccc1ccccc12	18.8 µM (active)	
CCCCCCCCOc1ccc(C(=O)c2ccccc2)c(O)c1		inactive
CCCOC(=O)c1cc(O)c(O)c(O)c1		inactive
c1ccc(C[n+]2cccc3ccccc32)cc1		inactive
Cc1oc2c(NC(=O)c3c(Cl)cccc3Cl)cccc2c1C(C)(C)O	15 µM (active)	

experiment: BSK_BE3C_SRB: Viability Assessment in the BioMAP Diversity Plus: BE3C Assay (AID 2283028); conditions: primary human bronchial epithelial cells;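 note: measured 24 h after chemical dosing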;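 for AC50: fitted both ways so AC50 may mark signal gain or loss versus DMSO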
Procedure, shortened: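 Overt cytotoxicity was assessed as total protein in confluent human primary bronchial epithelial cultures 24 h after chemical addition, using 0.1% sulforhodamine B staining read at 560 nm.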

Compound	AC50	outcome
NC(=O)c1nc(-c2cccc(-c3cc(F)ccc3OCC(F)(F)C(F)(F)F)c2)n[nH]1	34.5 µM (active)	
O=C(Nc1ccc(Cl)cc1)Nc1ccc(Cl)c(Cl)c1		inactive
CCCCCCCCCCCC[N+](C)(C)C	32 µM (active)	
CC[C@H](NC(=O)c1cc(F)ccc1NS(=O)(=O)c1cccc2cccnc12)c1ccccc1		inactive
O=C=NCCCCCCN=C=O		inactive
CN(C)C(=O)C1(N2CCCCC2)CCN(CC[C@@]2(c3ccc(Cl)c(Cl)c3)CN(C(=O)c3ccccc3)CCO2)CC1	26.6 µM (active)	
CCCCOC(=O)CC(CC(=O)OCCCC)(OC(C)=O)C(=O)OCCCC		inactive
Clc1ccccc1C(c1ccccc1)(c1ccccc1)n1ccnc1	8.78 µM (active)	
Cc1occc1C(=O)Nc1ccc(C(=O)N2CCC(F)(F)/C(=C\C(=O)N3CCC(N4CCCCC4)CC3)c3ccccc32)cc1		inactive
Cc1cn([C@H]2C[C@H](N=[N+]=[N-])[C@@H](CO)O2)c(=O)[nH]c1=O		inactive
Oc1ccc2ccccc2c1		inactive
COc1ccc2cc(S(=O)(=O)N[C@H](CC(=O)N[C@H](Cc3ccc(CN4[C@H](C)CCC[C@@H]4C)cc3)C(=O)N(C)C(C)C)c3ccc4c(c3)OCO4)ccc2c1		inactive
CCCCCCCCCC(=O)O		inactive
CC(C)(C)c1csc(-c2cc3cc(OCc4ccccc4CC(=O)O)ccc3o2)n1	12.2 µM (active)	
CC(C)(C)c1cc(/C=C2\SC(N)=NC2=O)cc(C(C)(C)C)c1O		inactive
CCOC(=O)O[C@H](C)OC(=O)c1ccc2c(c1)cc(C(=O)NC1CCN(C(C)C)CC1)n2Cc1cc(-c2ccc(Cl)s2)on1	6.07 µM (active)	
CN(C)c1ccc(C(=C2C=CC(=[N+](C)C)C=C2)c2ccc(N(C)C)cc2)cc1	7.72 µM (active)	
O=c1ccc2ccccc2o1		inactive
c1ccc2n[nH]nc2c1		inactive
CCCCCCCCOC(=O)c1cc(O)c(O)c(O)c1	33.6 µM (active)	
CC(C)(c1cc(Br)c(O)c(Br)c1)c1cc(Br)c(O)c(Br)c1	5.06 µM (active)	
CCN(Cc1cccc(S(=O)(=O)O)c1)c1ccc(C(=C2C=CC(=[N+](CC)Cc3cccc(S(=O)(=O)O)c3)C=C2)c2ccccc2S(=O)(=O)[O-])cc1		inactive
CC[C@@H]1C[C@H](N(Cc2cc(C(F)(F)F)cc(C(F)(F)F)c2)C(C)=O)c2cc(C(F)(F)F)ccc2N1C(=O)OC(C)C		inactive
CCN(Cc1cccnc1)C(=O)c1cccc(Cl)c1[C@]1(C)C(=O)N(Cc2ccc(OC)cc2OC)c2ccc(Cl)cc21		inactive
Cc1ccc2oc(CN(Cc3ccccc3)C(=O)Nc3c(F)cc(F)cc3F)c(-c3ccc(Cl)cc3)c2c1		inactive
C[C@]12CC[C@@H]3c4ccc(O)cc4CC[C@H]3[C@@H]1CCC2=O		inactive
Cc1cc(F)ccc1-c1cc(N2CC[C@@H](O)[C@H]2CO)ncc1N(C)C(=O)C(C)(C)c1cc(C(F)(F)F)cc(C(F)(F)F)c1	12.9 µM (active)	
Cc1c2ccccc2c(C)c2c1ccc1ccccc12		inactive
